Experimental findings from PubChem BioAssay (NCI) are described below.

The structures appear in SMILES notation. About 79,000 compounds went through this panel and 15% of them were active in at least one assay; those are over-represented in the sample as a whole. Values without a mark were called inactive. Active and inactive are the calls of the source. No stated cut-off is given here; in the data, active means growth inhibition above about 70%; inactive means the rest.

A short description of assay [1]: NCI Yeast Anticancer Drug Screen. Data for the rad50 strain (AID 155).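 Further: 0% = growth of vehicle-only cultures of the same strain.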 To be noted: S. cerevisiae rad50 strain growth inhibition; at 50.0 µM; active compounds read high. The essentials: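 Compounds were tested on a yeast strain with an engineered DNA damage repair alteration; the reported value is growth inhibition normalised to vehicle treatment.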
The nature of assay [2]: NCI Yeast Anticancer Drug Screen. Data for the mec2-1 strain (AID 157). To be noted: S. cerevisiae mec2-1 strain, at 50.0 µM, active compounds read high. In outline: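 Vehicle-treated cultures served as reference for growth inhibition of compound-exposed mec2-1 yeast.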
Assay [3] in a line: NCI Yeast Anticancer Drug Screen. Data for the sgs1 mgt1 strain (AID 161).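 Further: 0% = growth of cultures given vehicle only.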 To be noted: S. cerevisiae sgs1 mgt1 strain, at 50.0 µM, active compounds read high. In outline: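 Test agents were incubated with a DNA-repair-mutant yeast strain. Growth was then read and compared against vehicle-treated controls.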
Assay [4] in a line: NCI Yeast Anticancer Drug Screen. Data for the cln2 rad14 strain (AID 165).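 Further: 0% = growth equal to vehicle treated cultures.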 To be noted: S. cerevisiae cln2 rad14 strain, at 50.0 µM, active compounds read high. In outline:
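Each compound was tested on cln2 rad14 yeast. Inhibition of growth was calculated against vehicle-exposed controls.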

Assay [5] in a line: NCI Yeast Anticancer Drug Screen. Data for the bub3 strain (AID 167). To be noted: S. cerevisiae bub3 mutant strain, at 50.0 µM, active compounds read high. In outline: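 Growth of a checkpoint-deficient yeast mutant is measured after compound exposure. Values represent inhibition relative to vehicle.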
Assay [6] is described as follows: NCI Yeast Anticancer Drug Screen. Data for the mlh1 rad18 strain (AID 175). To be noted: S. cerevisiae mlh1 rad18 strain growth inhibition; at 50.0 µM; active compounds read high. The essentials: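 Vehicle-treated cultures served as the reference for growth inhibition in a yeast strain carrying DNA damage repair alterations exposed to each compound.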

As to `CCOP(O)OCC`, the growth inhibition in assay [1] was 0.6%; in assay [2], 11.4%; in assay [3], -5.25%; in assay [4], 23.9%; in assay [5], -5.2%; in assay [6], -1.35%.

Take `S=P(C1CCCCC1)(C1CCCCC1)C(c1cccnc1)N1CCCC1` (stereo not given): the growth inhibition was -6.85% in assay [1]; -9.1% in assay [2]; -6.3% in assay [3]; -5.85% in assay [4]; 20.6% in assay [5]; 14.1% in assay [6].

Regarding `CCC1(C/C=C/Cl)C(=O)NC(=O)NC1=O`, the growth inhibition in assay [1] was 7.65%; in assay [2] it was -3.5%; in assay [3] it was -29.5%; in assay [4], -38.5%; in assay [5] it was 6.45%; in assay [6], -29.1%.

As to `S=C([S-])N1CCCCC1.S=C([S-])N1CCCCC1.[Zn]`, the growth inhibition in assay [1] is 79.5% (active); in assay [2] it was 73.3% (active); in assay [3] it was 96% (active); in assay [4] it was 22.9%; in assay [5], -3%; in assay [6], 65%.

In the case of `C[N+](C)(C)CC1CCc2ccccc2C1=O` (stereo not given), the growth inhibition in assay [1] is 89.2% (active); in assay [2], 44.6%; in assay [3], 69.2%; in assay [4], 50.2%; in assay [5], 40.5%; in assay [6], 91.4% (active).

Regarding `C(=NCCN1CCOCC1)=NC1CCCCC1`, the growth inhibition in assay [1] was -22.4%; in assay [2], -3.25%; in assay [3], -10.9%; in assay [4], -21.1%; in assay [5], -58.1%; in assay [6], -16.1%.

For `O=[N+]([O-])c1ccc(SC2CCCCCCC2Br)c([N+](=O)[O-])c1` (stereo not given), the growth inhibition in assay [1] is -16.9%; in assay [2], -13.5%; in assay [3] it was -0.5%; in assay [4], -33.6%; in assay [5], 8.95%; in assay [6] it was -18.4%.

Consider `Oc1ccc(Br)cc1`, for which the growth inhibition was 1.15% in assay [1]; -18.1% in assay [2]; -14.4% in assay [3]; -14.3% in assay [4]; -15.1% in assay [5]; -6.5% in assay [6].

With `CC(C)=CCC12Cc3ccc(O)cc3C(C(C)CN1)C2C` (stereo not given), the growth inhibition in assay [1] was -1.5%; in assay [2], 9.8%; in assay [3] it was 27.8%; in assay [4] it was 11.8%; in assay [5], 10.7%; in assay [6] it was 25.7%.

Consider `O=S1(=O)CC2(N3CCOCC3)C3CCC(C3)C21` (stereo not given), for which the growth inhibition in assay [1] was 24%; in assay [2], 4.6%; in assay [3] it was 0.6%; in assay [4], -0.4%; in assay [5] it was 9.15%; in assay [6], 11.6%.

As to `CCN1/C(=C/C=C2\CCC(/C=C/c3sc4ccc(Cl)cc4[n+]3CC)=C2N(c2ccccc2)c2ccccc2)Sc2ccc(Cl)cc21`, the growth inhibition in assay [1] is 14.4%; in assay [2] it was 32.2%; in assay [3] it was 64.9%; in assay [4], 4.05%; in assay [5], 57.4%; in assay [6] it was 56.7%.

Turning to `CN1C(=O)c2ccccc2NC(=O)C12OC2c1ccccc1` (stereo not given), the growth inhibition was -0.1% in assay [1]; 18% in assay [2]; 11.3% in assay [3]; 10.2% in assay [4]; 18.2% in assay [5]; 8.15% in assay [6].

For `CC(=O)N(C)C(=O)Oc1cccc2ccccc12`, the growth inhibition in assay [1] was -8.35%; in assay [2] it was 17.4%; in assay [3], -10.8%; in assay [4], -34.2%; in assay [5] it was -27.1%; in assay [6], -0.55%.

With `COc1ccccc1CN1CCN(Cc2ccccc2OC)C1c1ccc(N(CCCl)CCCl)cc1`, the growth inhibition was -9.8% in assay [1]; -9.05% in assay [2]; -14.7% in assay [3]; -32.5% in assay [4]; -1.9% in assay [5]; -4.1% in assay [6].

Regarding `COc1ccc2c(c[n+](C)c3c4cc5c(cc4ccc23)OCO5)c1OC`, the growth inhibition in assay [1] was 0.2%; in assay [2], -6.25%; in assay [3], 5.6%; in assay [4] it was 14%; in assay [5], -6.5%; in assay [6], 0.6%.

Turning to `COc1cc2c(cc1OC)C13CCN4CC5=CCOC6CC(=O)N2C1C6C5CC43O` (stereo not given), the growth inhibition in assay [1] is -13.9%; in assay [2], -30.9%; in assay [3], -8.05%; in assay [4], 8.55%; in assay [5], -4.2%; in assay [6], -47.4%.

For `O=[C-]CC(=O)c1ccccc1.O=[C-]CC(=O)c1ccccc1.[Fe+2]`, the growth inhibition in assay [1] is -7.85%; in assay [2] it was 3.15%; in assay [3], 8.5%; in assay [4], 12%; in assay [5], -0.65%; in assay [6], 6.15%.

As for `Cc1ccc(C)c(OP(=O)(Oc2cc(C)ccc2C)Oc2cc(C)ccc2C)c1`, the growth inhibition is -29.8% in assay [1]; -42.5% in assay [2]; -15.6% in assay [3]; 8.85% in assay [4]; -18% in assay [5]; -36.9% in assay [6].

With `O=C(O)c1ccccc1N(CCO)CCCl`, the growth inhibition in assay [1] is -11.2%; in assay [2] it was -10.4%; in assay [3], -31.4%; in assay [4], 21.6%; in assay [5] it was -14%; in assay [6] it was -22.8%.

Take `CCOC(=O)N(NC(=O)c1ccc(N(CCCl)CCCl)cc1)C(C)=O`: the growth inhibition in assay [1] was 6.2%; in assay [2], 8.95%; in assay [3], 3.15%; in assay [4] it was -15.5%; in assay [5], 5.65%; in assay [6] it was 30.9%.

Regarding `O=C(CCC1C(=O)NC(=S)NC1=O)c1ccc2ccccc2c1`, the growth inhibition in assay [1] was 14.7%; in assay [2], 17.8%; in assay [3], -12.2%; in assay [4] it was 5.3%; in assay [5] it was -7.95%; in assay [6] it was -8.15%.

`ClCc1nc(-c2ccco2)no1`: the growth inhibition in assay [1] was 6.1%; in assay [2], 51.2%; in assay [3], 20.6%; in assay [4] it was -42.5%; in assay [5] it was 4.55%; in assay [6], 29.9%.

With `NC(=Nc1ccccc1)Nc1ccccc1` (tested in a mixture with another compound), the growth inhibition is -1.65% in assay [1]; -12.1% in assay [2]; 1.7% in assay [3]; 13.2% in assay [4]; 6.4% in assay [5]; 6.35% in assay [6].

Turning to `CC(=O)Oc1cccc(C#N)c1`, the growth inhibition is -3.1% in assay [1]; 1.25% in assay [2]; 1.7% in assay [3]; -24.8% in assay [4]; 6.65% in assay [5]; 5.05% in assay [6].

On to `ClC12OOC(c3ccccc3)(O1)C(c1ccccc1)c1ccccc12` (stereo not given), for which the growth inhibition is 14.2% in assay [1]; 24.1% in assay [2]; 34.9% in assay [3]; 51.9% in assay [4]; 10.8% in assay [5]; 44.5% in assay [6].

With `CCCCC(=O)[O-].N.N.N.N.N.[Co+3].[O-][Cl+3]([O-])([O-])[O-]`, the growth inhibition in assay [1] was -19.9%; in assay [2] it was 19.4%; in assay [3], -18.4%; in assay [4] it was 21.4%; in assay [5] it was -0.3%; in assay [6] it was -16%.

With `CC1(C)N=C(N)N=C(N)N1c1ccc(CCc2cc(Cl)ccc2S(=O)(=O)F)c(Cl)c1`, the growth inhibition in assay [1] is 99.5% (active); in assay [2] it was 99.7% (active); in assay [3], 99.7% (active); in assay [4] it was 99.2% (active); in assay [5], 99.3% (active); in assay [6] it was 99.5% (active).

Regarding `C[C@]12CC[C@@H](OC(=O)N(CCCl)N=O)C[C@@H]1CC[C@@H]1[C@@H]2CC[C@]2(C)C(=O)CC[C@@H]12`, the growth inhibition in assay [1] is 1.55%; in assay [2], -3.4%; in assay [3] it was 26.5%; in assay [4], -0.75%; in assay [5], 13.2%; in assay [6], 59.9%.

Regarding `COC(=O)C1=CO[C@@H](C)[C@@H]2CN3CCc4c([nH]c5cc(OC)ccc45)[C@@H]3C[C@H]12`, the growth inhibition in assay [1] was -0.2%; in assay [2] it was -28.9%; in assay [3], -11.1%; in assay [4] it was -2.9%; in assay [5], -27%; in assay [6], -19.2%.

With `CN(C)c1ccc([N+](=O)[O-])c([N+](=O)[O-])c1`, the growth inhibition was -14.8% in assay [1]; -12.5% in assay [2]; -7.75% in assay [3]; 7.95% in assay [4]; -12.4% in assay [5]; -3.05% in assay [6].

`CC[N+](CC)(CC)CC.N#CC(C#N)=C([SH2+])[SH2+].N#CC(C#N)=C([SH2+])[SH2+].[Co+2]`: the growth inhibition in assay [1] was 95.3% (active); in assay [2] it was 95.8% (active); in assay [3] it was 56%; in assay [4] it was 94.5% (active); in assay [5] it was 98.9% (active); in assay [6], 98.7% (active).

For the compound `CCOP(=O)(OCC)/C(C#N)=C/c1ccccc1`, the growth inhibition is 19.2% in assay [1]; -23.1% in assay [2]; -8.95% in assay [3]; -33.8% in assay [4]; -11.3% in assay [5]; 19.6% in assay [6].

As for `COCC(=O)CP(=O)(OC)OC`, the growth inhibition is -20.6% in assay [1]; -19.6% in assay [2]; -11.6% in assay [3]; 18.6% in assay [4]; -14.7% in assay [5]; 1.35% in assay [6].

Consider `O=C(Cl)OC1CS(=O)(=O)CC1O` (stereo not given), for which the growth inhibition is -6.6% in assay [1]; 1% in assay [2]; -2.5% in assay [3]; -34.6% in assay [4]; 4.45% in assay [5]; 0.25% in assay [6].

As to `CCOc1ccc(/C=C/c2cc(OC)c(OC)c(OC)c2)cc1`, the growth inhibition in assay [1] was -27.9%; in assay [2] it was -21.7%; in assay [3], -23.8%; in assay [4], -10.3%; in assay [5] it was -8.6%; in assay [6] it was -34.2%.
